Common to all, as to set-up: scale not given: direction of the effect not stated beside the values
For assay [1], the target named is Protein translocase subunit SecA (Escherichia coli (strain K12)) (UniProt P10408). The assay is described as follows: Assay to Identify E. coli SecA ATPase Inhibitors. Type of assay: functional. Conditions: 30 µM.
For assay [2], the target named is T1, Ubiquitin-activating enzyme e1, putative (Leishmania donovani (strain BPK282A1)) (UniProt E9BSI1).
T1 sequence (whole entry): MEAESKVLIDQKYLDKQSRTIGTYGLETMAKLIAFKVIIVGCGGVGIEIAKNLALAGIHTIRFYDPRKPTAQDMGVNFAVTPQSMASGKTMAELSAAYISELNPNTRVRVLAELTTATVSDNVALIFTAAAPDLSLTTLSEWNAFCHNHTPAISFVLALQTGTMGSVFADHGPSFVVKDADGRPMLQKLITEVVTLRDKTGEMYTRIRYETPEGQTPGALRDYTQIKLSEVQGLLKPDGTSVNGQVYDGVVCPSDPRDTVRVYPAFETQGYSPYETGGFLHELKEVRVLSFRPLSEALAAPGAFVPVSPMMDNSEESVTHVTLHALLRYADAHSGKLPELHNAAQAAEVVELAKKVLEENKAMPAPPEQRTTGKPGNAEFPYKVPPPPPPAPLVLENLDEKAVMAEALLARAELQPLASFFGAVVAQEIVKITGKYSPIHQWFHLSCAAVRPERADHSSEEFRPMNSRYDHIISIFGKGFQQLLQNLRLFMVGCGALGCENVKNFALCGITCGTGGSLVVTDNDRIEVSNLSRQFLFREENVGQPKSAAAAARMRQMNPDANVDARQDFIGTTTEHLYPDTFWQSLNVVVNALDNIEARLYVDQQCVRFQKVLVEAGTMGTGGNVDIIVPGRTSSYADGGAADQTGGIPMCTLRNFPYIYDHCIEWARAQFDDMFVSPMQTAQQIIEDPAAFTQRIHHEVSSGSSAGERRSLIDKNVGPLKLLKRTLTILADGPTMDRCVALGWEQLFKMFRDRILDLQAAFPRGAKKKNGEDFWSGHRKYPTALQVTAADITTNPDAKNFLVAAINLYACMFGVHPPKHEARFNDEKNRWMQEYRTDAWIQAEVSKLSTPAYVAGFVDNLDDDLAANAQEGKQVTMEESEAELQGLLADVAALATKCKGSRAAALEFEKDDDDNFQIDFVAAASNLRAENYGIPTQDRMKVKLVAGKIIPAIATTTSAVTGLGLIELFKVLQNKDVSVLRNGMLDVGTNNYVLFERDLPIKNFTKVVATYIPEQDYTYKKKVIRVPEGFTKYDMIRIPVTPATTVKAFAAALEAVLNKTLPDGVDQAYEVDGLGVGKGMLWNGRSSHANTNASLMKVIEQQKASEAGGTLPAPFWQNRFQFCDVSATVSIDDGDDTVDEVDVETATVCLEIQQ
The assay is described as follows: Leishmania donovani Ubiquitin Activating Enzyme (LdE1). The format is functional. Conditions: 30 µM.

Assay [3] concerns the target T2, Aspartate--tRNA(Asp/Asn) ligase (Mycobacterium tuberculosis (strain ATCC 25618 / H37Rv)) (UniProt P9WFW3). Further: in the data most compounds retested in dose-response had high values.
T2 sequence (whole entry): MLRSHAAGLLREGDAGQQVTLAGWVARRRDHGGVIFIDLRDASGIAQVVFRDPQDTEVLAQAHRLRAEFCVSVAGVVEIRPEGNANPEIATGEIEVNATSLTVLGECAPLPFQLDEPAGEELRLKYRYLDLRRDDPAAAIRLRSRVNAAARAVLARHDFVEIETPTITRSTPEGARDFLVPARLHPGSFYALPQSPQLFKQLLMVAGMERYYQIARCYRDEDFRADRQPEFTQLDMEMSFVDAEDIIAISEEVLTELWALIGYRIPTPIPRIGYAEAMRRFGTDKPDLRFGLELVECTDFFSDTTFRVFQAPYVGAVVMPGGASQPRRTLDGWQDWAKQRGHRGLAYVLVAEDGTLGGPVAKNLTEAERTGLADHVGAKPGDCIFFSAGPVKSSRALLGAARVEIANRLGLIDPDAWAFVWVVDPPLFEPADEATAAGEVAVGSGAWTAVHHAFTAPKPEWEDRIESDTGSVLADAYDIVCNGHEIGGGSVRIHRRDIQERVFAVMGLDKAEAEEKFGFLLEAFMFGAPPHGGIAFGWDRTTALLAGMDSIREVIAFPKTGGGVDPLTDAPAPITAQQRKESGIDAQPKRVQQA
The assay is described as follows: Assay for Asp RNA synthetase-1 from Mycobacterium tuberculosis. To be noted: 30 µM. Type of assay: functional.

Assay [4] has as its target AMP-activated protein kinase, AMPK (Homo sapiens) (UniProt P54646+O43741+P54619+Q9UGJ0+Q9Y478+Q13131+Q9UGI9). Description: AMP-dependent Kinase enzyme assay. An in vitro enzyme assay that detects ADP turnover that is directly proportional to AMPK activity. This uses naive AMPK that is activated during the assay with MK-8722. The format is functional. Conditions: 30 µM.

Assay [5] addresses Sialic acid-binding Ig-like lectin 9 (Homo sapiens) (UniProt Q9Y336). Description: Hs-Siglec9 ALPHAscreen SOP 20170721. Conditions: 10 µM.
Another assay has as its system Trypanosoma cruzi. The assay is described as follows: Trypanosoma cruzi phosphomannomutase and mannose-1-phosphate guanylyltransferase assay. The format is functional. To be noted: 10 µM.
Assay [6] has as its target T3, Arginase-2, mitochondrial (Homo sapiens) (UniProt P78540).
T3 sequence (whole entry): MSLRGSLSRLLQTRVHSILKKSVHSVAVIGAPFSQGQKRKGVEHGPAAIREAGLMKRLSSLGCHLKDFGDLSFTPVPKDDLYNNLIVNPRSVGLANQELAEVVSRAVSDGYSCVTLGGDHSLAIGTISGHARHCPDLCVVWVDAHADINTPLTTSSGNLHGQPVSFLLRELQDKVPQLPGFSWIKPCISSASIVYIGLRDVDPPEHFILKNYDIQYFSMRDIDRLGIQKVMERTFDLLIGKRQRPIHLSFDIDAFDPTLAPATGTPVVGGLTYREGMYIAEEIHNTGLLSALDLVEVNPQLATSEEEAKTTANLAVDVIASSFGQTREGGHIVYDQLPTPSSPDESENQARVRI
Description: in vitro enzyme assay to detect the production of urea directly proportional to the activity of Arginase II. Further: in the data most compounds retested in dose-response had high values. The format is functional. Conditions: 33.3 µM.

Assay [7] deals with T4, Proteasome subunit beta (Trypanosoma cruzi) (UniProt O96673).
T4 sequence (whole entry): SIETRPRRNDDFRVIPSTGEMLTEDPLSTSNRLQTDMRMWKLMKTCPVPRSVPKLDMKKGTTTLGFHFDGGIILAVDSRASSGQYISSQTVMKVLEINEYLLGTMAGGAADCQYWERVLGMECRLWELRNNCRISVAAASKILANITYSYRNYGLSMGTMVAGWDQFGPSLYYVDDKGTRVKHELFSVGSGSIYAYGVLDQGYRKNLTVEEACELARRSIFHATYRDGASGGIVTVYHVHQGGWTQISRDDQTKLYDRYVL
Description: Trypanosoma cruzi proteasome chymotrypsin-like activity (TcProtChymo) assay. Further: in the data most compounds retested in dose-response had high values. The format is functional. Conditions: 9.37 µM.

For the next assay, the species on record is Homo sapiens. The assay is described as follows: To identify inhibition of the IFN signalling (Jak-Stat) pathway via expression of an eGFP reporter gene under the control of an IFN-stimulated response element (ISRE) containing MxA promoter. The format is functional. To be noted: 30 µM. Background: In a reporter assay the amount or activity of a reporter protein is the signal.

The target of assay [8] is Shiga toxin 2 (Escherichia coli O157:H7) (UniProt P09385+P09386). Description: E. coli 0.157:H7 Shiga Toxin SOP - stx2 screening assay. Type of assay: functional. Conditions: 30 µM.
For assay [9], the target named is T5, Tyrosyl-tRNA synthetase, putative (Trypanosoma cruzi (strain CL Brener)) (UniProt Q4DSP6).
T5 sequence (whole entry): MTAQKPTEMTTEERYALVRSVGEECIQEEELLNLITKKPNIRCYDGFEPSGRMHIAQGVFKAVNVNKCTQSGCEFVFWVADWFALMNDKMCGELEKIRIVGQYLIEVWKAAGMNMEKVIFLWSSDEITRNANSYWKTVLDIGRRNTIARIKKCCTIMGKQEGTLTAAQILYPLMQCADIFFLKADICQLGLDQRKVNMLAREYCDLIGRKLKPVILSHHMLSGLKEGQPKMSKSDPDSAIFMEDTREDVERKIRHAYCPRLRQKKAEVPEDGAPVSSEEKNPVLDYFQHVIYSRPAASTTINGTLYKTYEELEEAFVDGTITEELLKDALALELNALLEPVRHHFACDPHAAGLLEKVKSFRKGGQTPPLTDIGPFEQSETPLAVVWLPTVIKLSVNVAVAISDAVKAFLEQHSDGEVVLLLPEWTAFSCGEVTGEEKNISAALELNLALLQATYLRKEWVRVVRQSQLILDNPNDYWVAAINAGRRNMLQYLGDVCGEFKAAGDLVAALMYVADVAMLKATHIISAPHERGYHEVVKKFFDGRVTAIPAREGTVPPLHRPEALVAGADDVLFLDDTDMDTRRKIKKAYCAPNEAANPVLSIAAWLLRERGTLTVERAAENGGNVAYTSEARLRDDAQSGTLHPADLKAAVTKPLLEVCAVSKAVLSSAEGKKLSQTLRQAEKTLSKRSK
Description: Trypanosoma cruzi tyrosyl tRNA synthetase (TcYRS) _High Tyrosine SOP. Further: in the data most compounds retested in dose-response had high values. Conditions: 30 µM. Type of assay: functional.

In assay [10] the target is T5, Tyrosyl-tRNA synthetase, putative (Trypanosoma cruzi (strain CL Brener)). Description: Trypanosoma cruzi tyrosyl tRNA synthetase (TcYRS) SOP. The format is functional. Conditions: 30 µM.
In assay [11] the target is Chromo domain-containing protein 1 (Saccharomyces cerevisiae (strain ATCC 204508 / S288c) (Baker's yeast)) (UniProt P32657). The assay is described as follows: ScCHD-1 Enzyme Inhibition Assay. Further: in the data most compounds retested in dose-response had high values. To be noted: 30 µM. Type of assay: functional.
Chromo domain-containing protein 1 (Saccharomyces cerevisiae (strain ATCC 204508 / S288c) (Baker's yeast)), sequence (P32657 whole entry, the tested form may be a part): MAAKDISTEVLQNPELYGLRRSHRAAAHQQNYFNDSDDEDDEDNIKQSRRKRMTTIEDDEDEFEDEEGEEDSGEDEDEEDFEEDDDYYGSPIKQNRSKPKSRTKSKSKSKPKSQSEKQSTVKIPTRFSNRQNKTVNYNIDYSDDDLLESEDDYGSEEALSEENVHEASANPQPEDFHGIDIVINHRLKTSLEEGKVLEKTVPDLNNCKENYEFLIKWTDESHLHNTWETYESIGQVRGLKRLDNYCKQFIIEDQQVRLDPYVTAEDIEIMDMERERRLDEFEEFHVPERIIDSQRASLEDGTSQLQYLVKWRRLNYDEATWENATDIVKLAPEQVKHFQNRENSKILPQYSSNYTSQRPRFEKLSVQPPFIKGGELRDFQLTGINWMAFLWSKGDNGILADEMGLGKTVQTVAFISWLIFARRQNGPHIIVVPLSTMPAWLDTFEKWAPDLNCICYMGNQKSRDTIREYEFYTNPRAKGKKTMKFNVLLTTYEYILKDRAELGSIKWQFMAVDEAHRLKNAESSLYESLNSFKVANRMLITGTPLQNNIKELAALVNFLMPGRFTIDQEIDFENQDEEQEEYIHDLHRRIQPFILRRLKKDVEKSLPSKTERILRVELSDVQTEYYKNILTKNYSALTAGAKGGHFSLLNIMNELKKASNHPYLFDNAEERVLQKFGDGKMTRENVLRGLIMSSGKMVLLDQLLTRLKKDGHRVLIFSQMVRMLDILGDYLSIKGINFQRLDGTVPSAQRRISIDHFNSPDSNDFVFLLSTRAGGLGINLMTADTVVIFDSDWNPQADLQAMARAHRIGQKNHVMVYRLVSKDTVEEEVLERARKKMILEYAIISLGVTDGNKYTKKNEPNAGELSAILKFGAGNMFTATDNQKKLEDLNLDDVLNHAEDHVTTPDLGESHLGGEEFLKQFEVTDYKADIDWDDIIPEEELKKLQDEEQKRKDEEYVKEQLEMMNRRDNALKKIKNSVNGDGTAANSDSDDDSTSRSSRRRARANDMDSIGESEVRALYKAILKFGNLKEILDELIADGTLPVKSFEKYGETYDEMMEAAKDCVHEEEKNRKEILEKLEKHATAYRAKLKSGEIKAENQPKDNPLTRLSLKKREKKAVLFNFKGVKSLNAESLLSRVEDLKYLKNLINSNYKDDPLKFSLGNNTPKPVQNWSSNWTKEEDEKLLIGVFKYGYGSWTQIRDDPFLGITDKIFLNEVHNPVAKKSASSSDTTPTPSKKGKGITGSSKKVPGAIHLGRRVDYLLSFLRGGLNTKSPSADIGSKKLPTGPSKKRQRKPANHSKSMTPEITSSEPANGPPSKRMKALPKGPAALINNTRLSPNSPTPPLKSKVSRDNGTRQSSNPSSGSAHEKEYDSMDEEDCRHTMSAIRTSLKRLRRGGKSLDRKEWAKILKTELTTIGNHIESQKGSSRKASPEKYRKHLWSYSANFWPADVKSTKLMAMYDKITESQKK

For some of these results: Entries with a potency or affinity are not part of this list.

Sialic acid-binding Ig-like lectin 9 (Homo sapiens), sequence (Q9Y336 whole entry): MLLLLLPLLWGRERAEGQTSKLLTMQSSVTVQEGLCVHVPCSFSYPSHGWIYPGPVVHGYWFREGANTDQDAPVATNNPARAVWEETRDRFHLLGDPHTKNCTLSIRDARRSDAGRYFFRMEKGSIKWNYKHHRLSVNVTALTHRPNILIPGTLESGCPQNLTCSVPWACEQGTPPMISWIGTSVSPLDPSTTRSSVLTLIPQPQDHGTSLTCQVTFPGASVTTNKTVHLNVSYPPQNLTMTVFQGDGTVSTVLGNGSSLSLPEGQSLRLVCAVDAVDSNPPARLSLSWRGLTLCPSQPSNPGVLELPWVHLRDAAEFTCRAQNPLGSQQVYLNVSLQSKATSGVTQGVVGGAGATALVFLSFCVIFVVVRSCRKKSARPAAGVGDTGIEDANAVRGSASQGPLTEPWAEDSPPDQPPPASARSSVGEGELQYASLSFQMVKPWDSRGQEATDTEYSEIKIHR
Protein translocase subunit SecA (Escherichia coli (strain K12)), sequence (P10408 whole entry): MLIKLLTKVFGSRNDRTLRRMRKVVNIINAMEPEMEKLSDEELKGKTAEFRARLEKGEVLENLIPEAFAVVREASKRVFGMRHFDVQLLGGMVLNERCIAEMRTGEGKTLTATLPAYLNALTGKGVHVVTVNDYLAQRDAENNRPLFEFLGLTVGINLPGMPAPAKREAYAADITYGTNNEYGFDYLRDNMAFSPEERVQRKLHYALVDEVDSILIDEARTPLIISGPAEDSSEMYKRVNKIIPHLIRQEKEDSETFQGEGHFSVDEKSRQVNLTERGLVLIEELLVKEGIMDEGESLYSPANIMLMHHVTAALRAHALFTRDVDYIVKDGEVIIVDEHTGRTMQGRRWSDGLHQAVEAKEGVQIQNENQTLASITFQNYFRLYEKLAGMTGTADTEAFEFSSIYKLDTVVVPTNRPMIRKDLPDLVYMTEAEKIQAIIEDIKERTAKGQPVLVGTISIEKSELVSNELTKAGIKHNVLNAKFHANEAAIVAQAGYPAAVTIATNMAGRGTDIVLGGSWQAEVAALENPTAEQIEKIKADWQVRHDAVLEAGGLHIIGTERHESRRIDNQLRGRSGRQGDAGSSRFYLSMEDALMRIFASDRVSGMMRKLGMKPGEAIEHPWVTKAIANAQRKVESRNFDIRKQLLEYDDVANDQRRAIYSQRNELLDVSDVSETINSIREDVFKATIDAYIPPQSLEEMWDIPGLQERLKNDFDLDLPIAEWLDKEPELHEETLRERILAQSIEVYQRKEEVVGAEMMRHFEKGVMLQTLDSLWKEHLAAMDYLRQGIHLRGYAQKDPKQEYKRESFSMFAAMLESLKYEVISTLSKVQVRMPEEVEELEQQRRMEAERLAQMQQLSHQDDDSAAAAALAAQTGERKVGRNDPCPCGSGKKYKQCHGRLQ

`CN(CCc1ccc(F)cc1)Cc1nc2c(cnn2C)c(=O)[nH]1`: the Percent Effect is -6.94% in [1]; 21.1% in assay [2]; -1.46% in assay [3]; -5.8% in assay [4]; 1.02% in assay [5]; 2.33% in the assay on Trypanosoma cruzi. Besides, the Percent Effect is -6.47% in assay [6]; 14.5% in assay [7]; 2.88% in the assay listed under Homo sapiens; 14.7% in assay [8]; 10.3% in assay [9]; 23.5% in assay [10]. The Percent Effect in assay [11] is -6.22%.
As for `O=C(N[C@H]1CN[C@H]2CCCO[C@H]21)c1cscn1`, the Percent Effect in assay [1] is 1.11%; in assay [2] it was 21.9%; in assay [3], 4.92%; in assay [4] it was -4.2%; in [5], 5.27%; in the assay with Trypanosoma cruzi, 0%. Also, the Percent Effect in assay [6] was -1.6%; in assay [7], 18.6%; in the assay filed under Homo sapiens, 4.9%; in assay [8], -0.964%; in assay [9] it was 7.29%; in assay [10], 13.6%. The Percent Effect in assay [11] was -4.35%.
In the case of `COc1cc(OC)c(C2SCC(=O)Nc3n[nH]cc32)cc1OC` (configuration not stated), the Percent Effect is -4.64% in assay [1]; 5.26% in assay [2]; 10.6% in assay [3]; 15.2% in [4]; 0.428% in assay [5]; -0.682% with Trypanosoma cruzi. Moreover, the Percent Effect in assay [6] was -7.1%; in assay [7], 9.11%; in the assay filed under Homo sapiens, 20.6%; in assay [8], 10.6%; in [9], 2.13%; in assay [10], 2.6%. In assay [11], the Percent Effect is -1.49%.
In the case of `O=C1OCCC1N1CCN(C(=O)Cc2c[nH]c3ccccc23)CC1` (configuration not stated), the Percent Effect is -0.412% in [1]; 18.9% in assay [2]; 6.13% in assay [3]; -14.5% in assay [4]; -1.41% in [5]; 3.49% in the assay with Trypanosoma cruzi. In addition, the Percent Effect was -9.62% in assay [6]; 15.7% in assay [7]; 9.19% in the assay listed under Homo sapiens; 15.5% in [8]; 12.3% in assay [9]; 23.5% in assay [10]. Further, the Percent Effect in [11] is -11.1%.

Values taken from ChEMBL document CHEMBL3988442, “University of Dundee, Small-Polar-MMV Screening Library” (2021).
